Each structure is given as a SMILES string. Compounds without any hit were thinned out: in the full panel of roughly 83,000, 20% have a hit.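 In brief: 96-well plates, 48 h treatment, single concentration, percent growth endpoint.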 A number with no mark means an inactive call. Activity calls are given as the source filed them. Rule for the calls: active = growth percent below 10; inactive = the rest.

Common to all, as to experiment: NCI-60 one-dose screen, 48 h (100 = growth as untreated, 0 = no growth, -100 = all killed)
Settings in all cases: 10 µM

Assay [1] has as its system SK-MEL-2 melanoma.
Assay [2] relates to EKVX NSCLC.
The subject of assay [3] is SN12C renal.
Assay [4] concerns UO-31 renal.
The test system of assay [5] is TK-10 renal.
Assay [6] relates to ACHN renal.
The test system of assay [7] is A498 renal.
Assay [8] has as its system CCRF-CEM leukemia.
Assay [9] relates to MOLT-4 leukemia.
For assay [10], the system named is SR leukemia.
The subject of assay [11] is RPMI-8226 leukemia.
Assay [12] deals with OVCAR-8 ovarian.
Assay [13] has as its system OVCAR-5 ovarian.
Assay [14] relates to OVCAR-4 ovarian.
For assay [15], the system named is SK-OV-3 ovarian.
In assay [16] the test system is IGROV1 ovarian.
In assay [17] the test system is OVCAR-3 ovarian.
For assay [18], the system named is HS 578T breast.
Assay [19] relates to NCI/ADR-RES ovarian.

Consider `O=C(CN(C1CCCCC1)C1CCCCC1)Nc1ccc(S(=O)(=O)c2ccc(NC(=O)CN(C3CCCCC3)C3CCCCC3)cc2)cc1`, for which the growth is -35.4% (active) in assay [1]; -43.6% (active) in assay [2]; 30.6% in assay [3]; 10.2% in [4]; 56.1% in assay [5]; -33% (active) in assay [6]. For the same compound, the growth was 89.4% in assay [7]; -59.7% (active) in [8]; -25.2% (active) in [9]; -51.4% (active) in [10]; -66.9% (active) in [11]; 3.23% (active) in [12]. Besides, the growth was -54.8% (active) in [13]; -72.6% (active) in assay [14]; 76.6% in assay [15]; -52.3% (active) in assay [16]; -85.2% (active) in assay [17]; 33.9% in assay [18]. In assay [19], the growth was 4.04% (active).

Consider `COC1OC(COS(=O)OC)C(O)C(O)C1OS(=O)OC` (configuration not stated), for which the growth in assay [1] is 112%; in assay [2], 103%; in assay [3], 106%; in assay [4] it was 88.8%; in assay [5], 88.6%; in assay [6] it was 106%. For the same compound, the growth in assay [7] is 116%; in assay [8], 101%; in assay [9] it was 92.1%; in assay [10] it was 80%; in assay [11], 99.7%; in assay [12], 114%. Further, the growth was 90.5% in assay [13]; 116% in assay [14]; 104% in assay [15]; 97.7% in assay [16]; 106% in assay [17]; 102% in assay [18]. Besides, the growth in assay [19] was 98.1%.

Take `CCN(CC)CCOc1cccc2c1C(=O)c1ccccc1C2=O`: the growth in assay [1] is 91.8%; in assay [2], 95.2%; in assay [3], 90.9%; in assay [4], 62.2%; in [5], 97.6%; in assay [6], 92.5%. The growth was 87.5% in assay [7]; 92.6% in assay [8]; 96.4% in assay [9]; 88.4% in assay [10]; 86% in assay [11]; 85.7% in assay [12]. Also, the growth was 102% in assay [13]; 86.7% in assay [14]; 82.2% in assay [15]; 102% in [16]; 102% in [17]; 90% in assay [18]. In addition, the growth in [19] was 92.5%.

As to `O=C(NCCNC(=O)c1ccc(F)cc1)Nc1ccc(-n2cc(-c3ccncc3)c(-c3ccc(Cl)c(O)c3)n2)cc1`, the growth in assay [1] was -11.4% (active); in [2], 11.8%; in assay [3] it was 31.5%; in assay [4], 16.9%; in assay [5] it was 12.3%; in assay [6], 9.32% (active). The growth in [7] is -24.2% (active); in [8] it was 7.35% (active); in assay [9] it was 8.22% (active); in assay [10], -0.62% (active); in assay [11] it was -35.6% (active); in assay [12], 4.62% (active). For the same compound, the growth in [13] is 27.8%; in assay [14], 37.1%; in assay [15], -8.18% (active); in [16], 20.4%; in assay [17], 3.59% (active); in [18], 16.6%. Besides, the growth in [19] was 77.4%.

`COc1cc(OC)c2c(=O)c(O)c(-c3ccccc3)oc2c1`: the growth in assay [1] is 87.3%; in assay [2] it was 83.4%; in assay [3], 73.3%; in [4], 53.8%; in assay [5], 96.8%; in [6], 68%. Besides, the growth in assay [7] is 69.6%; in assay [8] it was 47.8%; in [9], 54.3%; in assay [10], 40.1%; in [11] it was 68.9%; in [12], 61.9%. For the same compound, the growth in assay [13] is 89%; in assay [14], 65.3%; in assay [15], 81.1%; in assay [16] it was 78.8%; in assay [17] it was 68.4%; in assay [18] it was 88.9%. For the same compound, in assay [19], the growth is 65.9%.

For `O=C1c2ccccc2C(=O)c2c1ccc(C(Br)Br)c2Cl`, the growth in [1] is 60.7%; in [2], 66.6%; in assay [3] it was -48.5% (active); in assay [4] it was 52.4%; in assay [5] it was 83.9%; in assay [6], -74.1% (active). In addition, the growth in assay [7] is 108%; in [8], -6.37% (active); in assay [9], -1.06% (active); in assay [10], -51.2% (active); in assay [11] it was -15.5% (active); in [12] it was 17.1%. The growth in assay [13] was 104%; in assay [14], 35.5%; in [15] it was 93.4%; in assay [16], -43.2% (active); in assay [17], -13.8% (active); in assay [18] it was 85.6%. Further, the growth in assay [19] is 64.6%.

As to `Cc1ccc(NCCNCC(C)(C)O)c2c(=O)c3ccc(Cl)cc3sc12`, the growth was 57.4% in assay [1]; 71.8% in assay [2]; 34% in [3]; 41.2% in assay [4]; 74.2% in assay [5]; 3.43% (active) in [6]. For the same compound, the growth in [7] was 59%; in assay [8], -14.4% (active); in [9], -30.7% (active); in assay [10] it was -31.2% (active); in [11], -12.9% (active); in assay [12] it was 32.2%. The growth was 59.9% in assay [13]; 62.5% in assay [14]; 79.1% in assay [15]; 29.8% in assay [16]; -13.4% (active) in assay [17]; 50.4% in assay [18]. In addition, the growth in assay [19] was 45.9%.

For the compound `CC(=O)OC/C=C(/C)C[P+](c1ccccc1)(c1ccccc1)c1ccccc1`, the growth in assay [1] was 83.8%; in assay [2], 82.4%; in [3], 51.5%; in [4] it was 61.1%; in assay [5] it was 70.6%; in [6], 70%. For the same compound, the growth in assay [7] is 81.9%; in assay [8], 52.7%; in assay [9], 78.2%; in [10], 64.9%; in [11], 0.0221% (active); in [12], 35%. Also, the growth was 81.4% in assay [13]; 85.8% in assay [14]; 94.7% in assay [15]; 83.5% in assay [16]; 62.9% in [17]; 87.9% in assay [18]. In addition, the growth in assay [19] is 90.3%.

The record behind these values is PubChem BioAssay (NCI).
